Measured values published in PubChem BioAssay (Tox21).
Records with an inconclusive call do not appear. Activity calls are given as the source filed them. Calls follow the shape of the full dose curve.

assay: qHTS assay to identify small molecule agonists of the hypoxia (HIF-1) signaling pathway - cell viability counter screen (AID 1224844); settings: HRE-bla ME-180 viability, CellTiter-Glo luminescence, 17 h; series mostly up to 76.8 µM; activity change, negative = cytotoxicity: at the top concentration; also: nearly all actives have a fitted effect of over 50% in size
Description: National Center for Advancing Translational Sciences [NCATS]
NIH Chemical Genomics Center [NCGC]
U.S. Environmental Protection Agency [EPA]
National Institutes of Environmental Health Sciences [NIEHS]
National Toxicology Program [NTP]
U.S. Food and Drug Administration [FDA]
Hypoxia-inducible factor-1 (HIF-1) is the major hypoxia-regulated transcription factor that controls cellular responses to low oxygen concentration. HIF-1 is composed of two subunits: hypoxia responsive HIF-1-alpha and constitutively expressed HIF-1-beta, which is also known as aryl hydrocarbon receptor nuclear translocator. During hypoxic conditions, HIF-1-alpha heterodimerizes with HIF-1-beta and translocates into the nucleus where the HIF-1 complex binds to the hypoxia-response element (HRE) and activates expression of target genes such as VEGF (vascular endothelial growth factor). The HIF-1 pathway is essential to normal growth and development, and is involved in the pathophysiology of cancer, inflammation, and ischemia.
Using a beta-lactamase reporter-gene under control of the hypoxia response element, a cell-based assay [CellSensor(TM) HRE-bla ME-180 from Life Technologies, Carlsbad, CA] was used to measure hypoxia-induced signaling. Tox21 10K library compounds were measured for their ability to induce the reporter gene activity. The cytotoxicity of the Tox21 compound library against HRE-bla ME-180 cell line was tested in parallel by measuring cell viability using CellTiter-Glo assay (Promega, Madison, WI) in the same assay wells.
Tox21 Assay Protocol Summary:
HRE-bla ME-180 cells were dispensed at 2,000 cells per well in 6 uL of assay medium containing 0.5% dialyzed FBS into black wall/clear-bottom 1536-well plates using a Multidrop Combi (Thermo Scientific, Waltham, MA) dispenser. After the assay plates were incubated at 37C and 5% CO2 for 5 hrs, 23 nL of compounds dissolved in DMSO, positive controls or DMSO only was transferred to each well of the assay plate using a Pintool station (Kalypsys, San Diego, CA). The assay plates were incubated at 37C and 5% CO2 for 17 hrs. One uL of LiveBLAzerTM B/G FRET substrate (CCF4-AM) (Life Technologies) was added to each well using a Flying Reagent Dispenser (FRD, Aurora Discovery, San Diego, CA). After 2 hr incubation at room temperature, fluorescence intensity (405 nm excitation, 460 nm and 530 nm emissions) was measured using an Envision plate reader (PerkinElmer, Shelton, CT). For cytotoxicity, 4 ul/well of CellTiter-Glo reagent was added into the assay plates using an FRD. After 30 min incubation at room temperature, the luminescence intensity was measured using a ViewLux plate reader (PerkinElmer).
% is scaled to controls: 0 for no effect and ±100 for the full control effect.

SMILES | activity change, negative = cytotoxicity
OC[C@@H](O)C(O)[C@@H](O)CO (stereo not given in full) | 15.1% (inactive)
CC(C)=CCC/C(C)=C/COC=O | 7.64% (inactive)
O=C(O)CNC(=O)CNC(=O)CNC(=O)CSC(=O)c1ccccc1 | 5.9% [at 35.3 µM] (inactive)
CC1=C(C(=O)O)N2C(=O)[C@@H](NC(=O)[C@H](N)c3ccccc3)[C@H]2SC1 | 3.32% [at 35.3 µM] (inactive)
CC(=O)OC1CCCCC1C(C)(C)C (stereo not given) | 3.13% (inactive)
C=CCN1C[C@H](C(=O)N(CCCN(C)C)C(=O)NCC)C[C@@H]2c3cccc4[nH]cc(c34)C[C@H]21 | 0.645% [at 35.3 µM] (inactive)
CCNC(=O)NCc1cccc(Cl)c1 | 0.735% [at 35.3 µM] (inactive)
COC(=O)c1cc(Cl)cc(Cl)c1 | 9.37% (inactive)
CC(C)CO | 12.6% (inactive)
COC(=O)CCCCC(CCSS/C(CCO)=C(\C)N(C=O)Cc1cnc(C)nc1N)SC(C)=O (stereo not given) | -0.548% [at 35.3 µM] (inactive)
CC(C)C[C@@H]1[C@H](c2ccccc2)OC(=O)N1CCCN1CCCCCC1 | -6.98% [at 35.3 µM] (inactive)
C=CC/C=C/C | -2.24% (inactive)
O=S(=O)(O)c1ccc2c(N=Nc3ccc(S(=O)(=O)O)c4ccccc34)c(O)c(S(=O)(=O)O)cc2c1 | -2.23% [at 6.97 µM] (inactive)
CO[C@@]1(NC(=O)Cc2cccs2)C(=O)N2C(C(=O)O)=C(COC(N)=O)CS[C@@H]21 | -3.11% [at 35.3 µM] (inactive)
O=C1CCCCO1 | -0.617% (inactive)
c1ccc2c(CC3=NCCN3)cccc2c1 | -0.0522% [at 35.3 µM] (inactive)
CC(S)C(C)S (stereo not given) | 1.07% (inactive)
C/C(CC(C)C)=N\O | 3.68% (inactive)
N[C@@H](Cc1ccc(O)cc1)C(=O)O | 2.31% [at 6.97 µM] (inactive)
CO[Si](CCCn1c(=O)n(CCC[Si](OC)(OC)OC)c(=O)n(CCC[Si](OC)(OC)OC)c1=O)(OC)OC | 6.69% [at 35.3 µM] (inactive)

SMILES | activity change, negative = cytotoxicity
CC12CCC(C1)C(C)(C)C2O (stereo not given) | 2.55% (inactive)
CCCCCCCCCCCCCBr | -8.07% (inactive)
C=C(C)C1CC=C(C)C(=O)C1 (stereo not given) | 5.07% (inactive)
O=NN(CCCl)C(=O)NC1CCCCC1 | -0.0132% [at 35.3 µM] (inactive)
OCC(O)CN1CCN(c2ccccc2)CC1 (stereo not given) | 3.81% [at 35.3 µM] (inactive)
COC(C)(OC)OC | 3.48% (inactive)
Cn1nnc2c(C(N)=O)ncn2c1=O | 4.25% [at 35.3 µM] (inactive)
C/C=C(\C)C(C)=O | 0.325% (inactive)
CCC/C=C(\C=O)CC | 0.431% (inactive)
C=CCCCC | 0.246% (inactive)
CC(C)[C@H]1CC[C@H](C)C[C@@H]1O | -6.84% (inactive)
CC(=O)Nc1ccc(OC(=O)c2ccccc2OC(C)=O)cc1 | 10% [at 35.3 µM] (inactive)
CC(=O)CC(=O)OC(C)(C)C | -0.335% (inactive)
c1ccc(-c2nn[nH]n2)cc1 | -0.493% (inactive)
Cc1cccc(Cl)c1 | 3.44% (inactive)
CC/C=C\CCOC(=O)c1ccccc1O | 9.75% (inactive)
C/C=C(\C)C(=O)OCCc1ccccc1 | -5.49% (inactive)
CC(=O)OCC(=O)Nc1cc(C#N)cc(NC(=O)COC(C)=O)c1Cl | -2.25% [at 35.3 µM] (inactive)
CC(C)COC(=O)c1ccccc1 | -16.6% (inactive)
O=Cc1ccccc1Cl | -6.72% (inactive)
